Experimental data: PubChem BioAssay AID1817 (Sanford-Burnham Center for Chemical Genomics, 2009)
In all, about 290,000 compounds went through this assay and about 50 (0.02%) were called active.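 How the source made its calls: active means displacement of at least 50% at 20 µM, with a fluorescence ratio check between 0.3 and a set limit; inactive means the rest.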 Shown is part of a subset that was picked to be rich in actives. Entries with a potency or affinity are not part of this list.

What follows are compounds tested against E3 ubiquitin-protein ligase SIAH1 (Homo sapiens) (UniProt Q8IUQ4) (assay: Siah-1 peptide-binding antagonists, primary screen, biochemical, fluorescence polarization, rhodamine-plectin, uHTS (AID 1817;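 further: plate controls were Siah plus tracer with DMSO for no effect and tracer alone without Siah for full effect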)). Conditions: Siah-1 / rhodamine-plectin peptide fluorescence polarization; at 20 µM; stronger effect = higher value.
Chain of E3 ubiquitin-protein ligase SIAH1 (Homo sapiens) (Q8IUQ4 whole entry, looked up): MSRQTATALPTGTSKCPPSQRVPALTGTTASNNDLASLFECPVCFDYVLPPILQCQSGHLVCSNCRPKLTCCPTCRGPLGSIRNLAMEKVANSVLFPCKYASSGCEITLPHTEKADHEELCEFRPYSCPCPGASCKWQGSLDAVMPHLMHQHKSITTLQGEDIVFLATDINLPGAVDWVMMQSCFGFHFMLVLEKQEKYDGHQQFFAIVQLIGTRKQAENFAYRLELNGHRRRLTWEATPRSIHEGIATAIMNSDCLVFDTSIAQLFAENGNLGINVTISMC

Row | SMILES | displacement
1 | CCCC12CN3CCN(C1)CC(CCC)(C3)C2=O | 8.2% (inactive)
2 | COCCCn1c(N)c(C(=O)OCCOC)c2nc3ccccc3nc21 | 2.9% (inactive)
3 | Cc1cccc(C)c1NC1=NCCCCS1 | -1.2% (inactive)
4 | Cc1ccc(N2C(=O)NC(=O)/C(=C\C=C\c3ccco3)C2=O)cc1 | 12.1% (inactive)
5 | Cc1cc(C=O)c(C)n1C1CCCCC1 | 2.7% (inactive)
6 | COc1ccc(NC(=O)N2CCC3(CC2)OCCO3)cc1 | -2.3% (inactive)
7 | CCCCn1c(NC(=O)c2ccco2)c(C(=O)OCC)c2nc3ccccc3nc21 | 4.9% (inactive)
8 | O=C(O)C1C2CCC(O2)C1C(=O)Nc1ccc(F)c(F)c1 (stereo not given) | 10.6% (inactive)
9 | CC(C)c1ccc(N2C(=O)NC(=O)/C(=C/C=C/c3ccco3)C2=O)cc1 | 51.8% (active)
10 | CCOC(=O)c1c(NS(=O)(=O)c2ccccc2)n(CCCOC)c2nc3ccccc3nc12 | 67% (active)
11 | CCCCCn1c(NC(=O)c2ccco2)c(C(=O)OCC)c2nc3ccccc3nc21 | 64.6% (active)
12 | O=C1NC(=S)N(Cc2ccco2)C(=O)/C1=C\c1cccs1 | 21.3% (inactive)
13 | C=C1C(=O)O[C@H]2C[C@@H](C)[C@@H]3C=CC(=O)[C@@]3(C)C[C@H]12 | 12.6% (inactive)
14 | C=C1C(=O)O[C@@H]2C[C@@H](C)[C@@H]3C=CC(=O)[C@@]3(C)[C@@H](O)[C@H]12 | 4.7% (inactive)
15 | CCOC(=O)c1c(N)n(CCCOC(=O)c2ccco2)c2nc3ccccc3nc12 | 2.6% (inactive)
16 | CCCCn1c(NS(=O)(=O)c2ccc(C)cc2)c(C(=O)OCC)c2nc3ccccc3nc21 | 34.7% (inactive)
17 | Cc1ccccc1-n1c(O)c(/C=N/N2CCOCC2)c(=O)[nH]c1=S | 2.7% (inactive)
18 | C=C1C(=O)O[C@@H]2C[C@@H](C)[C@H]3C=CC(=O)[C@]3(O)C[C@@H]12 | 51.6% (active)
19 | O=[N+]([O-])c1ccc(N2CCNCC2)cc1NCc1ccco1 | -3.7% (inactive)
20 | CC(C)c1ccc(N2C(=O)NC(=O)/C(=C\C=C\c3ccco3)C2=O)cc1 | 14.6% (inactive)
